Screening results (PubChem BioAssay)
Most compounds without a hit are left out; they make up all but 5.2% or so of the library.
PLK1 PBD inh = PLK1 (human) polo-box domain binding inhibition | 360,000 compounds, 2.8% hits | P53350 | Potency, µM, usual class: inhibitors | Plk1 PBD binding of FITC phosphopeptide, fluorescence polarization; further: series mostly up to about 57 µM; nearly all actives have a fitted effect of over 65% in size
TrxR1 substrate = is turned over as a substrate by rat TrxR1 | O89049 | purified TrxR1 substrate turnover, NADPH consumption readout | Potency, µM (series often up to 114 µM) | 390,000 compounds, 0.01% hits; further: nearly all actives have a fitted effect of over 50% in size
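Rat TrxR1, dispensed at 90 nM, was prereduced with 400 uM NADPH (final) for 5 min at ~22 deg C, then incubated with compound 15 min before 400 uM selenite. A first-read NADPH fluorescence drop versus no-compound background flagged substrates.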
Sfp PPTase inh = blocks B. subtilis Sfp PPTase activity; Biochemical Sfp PPTase activity, qHTS; Potency, µM, usual class: inhibitors; 310,000 compounds, 3.5% hits;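 further: the enzyme is Sfp with the accession as filed and its product quenches rhodamine fluorescence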
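After 15 min at room temperature with compound, 15 nM Sfp received 5 uM rhodamine-CoA plus 12.5 uM BHQ-2-ybbR (50 mM Hepes pH 7.6, 10 mM MgCl2). Rate came from the fluorescence difference over 30 min, ex 525/em 598 nm.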
VDR inh = vitamin D3 receptor (human) inhibition; AID 504847; Potency, µM, usual class: inhibitors; P11473; 400,000 compounds, 0.93% hits; VDR-SRC2-3 peptide fluorescence polarization, 2 h
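Inhibition of the VDR/SRC2-3 peptide interaction is quantified by fluorescence polarization. Compounds (23 nl, pintool) incubate with the reagents for 2 hours at ambient room temperature.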
IDH1 R132H inh = human IDH1 R132H inhibition. O75874. IDH1-R132H enzyme, NADPH consumption, diaphorase/resazurin fluorescence. Potency, µM (doses to about 76.6 µM), most hits filed as inhibitors. 390,000 compounds, 0.093% hits. AID 602179; further: nearly all actives have a fitted effect of over 65% in size
Target sequence (O75874 whole entry R132H, stated change not applied): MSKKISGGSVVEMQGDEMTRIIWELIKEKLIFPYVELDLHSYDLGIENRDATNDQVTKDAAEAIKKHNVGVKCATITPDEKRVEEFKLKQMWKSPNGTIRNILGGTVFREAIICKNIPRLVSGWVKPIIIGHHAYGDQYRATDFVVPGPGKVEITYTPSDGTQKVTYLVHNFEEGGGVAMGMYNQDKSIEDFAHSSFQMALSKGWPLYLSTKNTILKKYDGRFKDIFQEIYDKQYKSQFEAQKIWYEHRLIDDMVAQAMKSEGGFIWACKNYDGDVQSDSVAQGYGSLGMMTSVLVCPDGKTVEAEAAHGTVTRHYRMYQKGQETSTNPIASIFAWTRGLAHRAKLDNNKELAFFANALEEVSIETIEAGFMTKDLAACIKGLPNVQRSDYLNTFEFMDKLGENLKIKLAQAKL
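IDH1-R132H (0.5 ug/mL) preincubated 30 min with compound, then NADPH (0.016 mM) and alpha-KG (2 mM) added; 80 min at RT, pH 7.5. Remaining NADPH coupled via diaphorase/resazurin to fluorescence (540/590 nm); concentration-response curves normalized to no-enzyme control.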
TrxR1 inh = rat TrxR1 inhibition; Potency, µM (doses to about 114 µM), actives largely listed as inhibitors; recombinant rTrxR1, NADPH fluorescence consumption, selenite substrate; O89049; 390,000 compounds, 1% hits; AID 588453; further: nearly all actives have a fitted effect of over 65% in size
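Rat TrxR1 (90 nM in the dispensed reagent) was pre-reduced with 400 uM NADPH for 5 min at room temperature, then incubated with compound for 15 min. After 400 uM selenite was added, NADPH fluorescence (Ex 340/Em 450 nm) was followed for 8 min.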
Hits are given with their value; 0 = inactive; ? = inconclusive; - = no result shown; ! = not confirmed by another sample. The call rests on the fitted dose curve; in most records, active means well fitted curve in the direction sought with a large enough effect; inconclusive means small, poorly fitted or top-dose-only effect, or another doubt; inactive means no such curve, though single readings can be large; an effect the other way counts as inactive or inconclusive.

SMILES	PLK1 PBD inh	TrxR1 substrate	Sfp PPTase inh	VDR inh	IDH1 R132H inh	TrxR1 inh
COC(=O)c1ccc(CC2(C)C(=O)Nc3ccc(-c4cccc(C(F)(F)F)c4)cc32)o1 (configuration not stated)	0	-	-	-	-	-
O=C(O)/C=C/C(=O)c1c(-c2ccccc2)[nH]c2ccccc12	0	0	0	?	0	44.7µM
O=C(c1ccco1)N1CCN(C(c2ccc(Cl)cc2)c2nnnn2CC2CCCO2)CC1 (configuration not stated)	0	0	56.2µM	0	0	0
CCOc1ccccc1NC(=O)N(Cc1ccc(F)cc1)C1CCN(CC)CC1	-	0	-	0	-	0
COc1ccc(OC)c(CCNC(=O)c2cnn(-c3ccccc3)c2-n2cccc2)c1	-	0	-	0	0	0
Cc1ccc2scc(N3CCc4ccccc4C3)c(=O)c2c1	-	0	-	0	0	0
CCNC(=S)Nc1ccc2c(c1)c(=O)n(C)n2CC=C(C)C	21µM	-	-	-	-	-
COc1cccc(C(=O)NN2C(=O)C3C4C=CC(O4)C3C2=O)c1 (configuration not stated)	0	0	?	0	0	28µM
CC1CCCCN1CC(=O)Nc1ccc(Oc2ccccc2)cc1 (configuration not stated)	0	0	0	0	0	0
O=C(CNCc1cccnc1)Nc1cc(C(F)(F)F)ccc1N1CCOCC1	0	0	56µM	0	0	0
CN1CCN(NS(=O)(=O)c2cccs2)CC1	9.5µM	0	0	0	0	0
CCN1CCN(C(c2ccccc2Cl)c2c(O)cc(C)n(Cc3ccco3)c2=O)CC1 (configuration not stated)	-	0	-	0	0	8.9µM
C=CCNc1nc(C(=O)OCC(=O)NCc2cccc(Cl)c2)cs1	0	0	-	0	0	0
O=C(COc1ccc(Cl)cc1Cl)NCCN1CCCCC1	0	-	-	-	0	-
COc1ccccc1-c1nc2c3ccccc3nc(=S)n2[nH]1	0	0	45µM	0	0	0
Nc1ccccc1O	0	0	-	0	0	0
CCN(CCN(C)Cl)/[N+]([O-])=N/Oc1ccc([N+](=O)[O-])cc1[N+](=O)[O-]	-	0	-	-	-	10µM
Cc1ccnc2ccc3ccccc3c12	-	0	-	-	-	89µM
CC(=O)[C@H]1CC[C@H]2C3CC=C4C[C@@H](O)CC[C@]4(C)C3CC[C@]12C (some centres not stated)	-	-	0	0	-	-
NC(=O)C1CCN(S(=O)(=O)c2ccc(N3CCCCS3(=O)=O)cc2)CC1	-	0	-	0	0	0
Cn1c(SCC(=O)Nc2ccccc2Oc2ccccc2)nnc1C1CC1	0	0	-	0	0	0
Nc1cc(=O)[nH]c(SCC(=O)Nc2nc3ccc([N+](=O)[O-])cc3s2)n1	-	-	0	-	-	-
O=C(O)c1ccccc1NSc1ccccc1[N+](=O)[O-]	11µM	0	0	0	0	0
CCCNC(=O)NC(=O)CSc1ncc(C(F)(F)F)cc1Cl	0	0	0	0	0	0
CC1=C([N+](=O)[O-])C(c2ccc(Cl)cc2)NC(=O)N1C (configuration not stated)	3µM	0	0	?	0	0
SMILES	PLK1 PBD inh	TrxR1 substrate	Sfp PPTase inh	VDR inh	IDH1 R132H inh	TrxR1 inh
CN(C)C(=S)c1ccc(N(C)C)cc1	27µM	0	16µM	?	0	0
CCOCc1nnc(NC(=O)c2cc(Cl)ccc2OC)s1	0	0	35µM	0	0	0
Cc1ccc(CNC(=O)c2cn(C3CCCC3)c(=O)c3c2c2ccccc2n3C)o1	-	-	1.4µM	-	-	-
Cc1ccc(C(=O)/C=C\NCc2ccccc2)cc1	0	0	89µM	0	0	0
O=C(Nc1ccc(N2CCOCC2)c(C(=O)O)c1)c1ccco1	-	-	0	-	-	-
COc1cc(C(c2c(C)[nH][nH]c2=O)c2c(C)[nH][nH]c2=O)ccc1OC(C)C	?	0	0	?	0	0
CC(C)N(CC#CCC(O)(c1ccccc1)c1ccccc1)C(C)C	0	0	0	0	0	0
CCn1cc(C(=O)N2CCN(c3cccc(Cl)c3)CC2)c(=O)c2cc(S(=O)(=O)N3CCCCC3)ccc21	-	0	-	0	0	0
COC(=O)c1cc(=O)nc(NN=C2c3ccccc3-c3ccccc32)s1	30µM	-	-	-	-	-
COCCN=c1scc(-c2cccs2)n1/N=C(\C)c1ccco1	0	0	0	0	0	?
Cc1ccc(CNC(=O)CCC2CCCN(C(=O)c3ccc4c(c3)OCO4)C2)o1 (configuration not stated)	0	0	28µM	0	0	71µM
Cn1c(=O)c2c(nc(NN=C3CCCC3)n2C)n(C)c1=O	0	0	22µM	0	0	0
COc1ccc(CN/C(C)=C(/C#N)C(N)=O)cc1OC	27µM	0	0	?	0	0
CCC(C)C(NC(=O)C1CCC(C)CC1)C(=O)NCCc1ccc(S(N)(=O)=O)cc1 (configuration not stated)	0	0	0	0	0	0
Cc1ccccc1OCCN1C(=O)C(=O)c2cccc(C)c21	?	0	0	50µM	0	0
COc1cc(C(=O)OCc2cc(=O)n3nc(C(C)C)sc3n2)cc(OC)c1OC	-	0	-	0	0	0
Cc1ccc(/C=C/C(=O)N2CCN(S(=O)(=O)c3cccs3)CC2)o1	0	0	14.1µM	0	0	?
Cc1ccc(NC(=O)C(C)Sc2nnc3n2CCCCC3)cc1S(=O)(=O)N1CCOCC1 (configuration not stated)	0	-	-	-	0	-
O=C(Nc1ccc(O)c(-c2nc3ccccc3s2)c1)c1cccs1	0	0	?	0	0	0
COc1ccc(CCn2c(-c3ccc(C(C)(C)C)cc3)n[nH]c2=S)cc1OC	38µM	0	0	0	0	0
Cc1cc(Nc2ccc(Cl)cc2)nc(N)n1	0	0	0	0	0	0
CCOc1ccc(/C=N/NC(=O)Cc2ccccc2)cc1CN1CC2CC(C1)c1cccc(=O)n1C2 (configuration not stated)	0	0	-	0	0	0
O=C(CCc1ccccc1)n1nc(-c2ccccc2)nc1NCc1ccco1	0	0	0	0	0	0
